Screens as filed in PubChem BioAssay.
The list is not random: actives were taken first. Their share in the collection is about 3.8%.
HepG2 viability = kills HepG2 cells in TGF-b inhibitor counter-screen; HepG2 CAGA-GFP viability, ATP luminescence, 18 h; Potency, µM (doses to about 46.1 µM), most hits filed as cytotoxic; hit rate 0.76% among 410,000
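HepG2 CAGA-GFP cells (1000/well, DMEM with 1% FBS) received compound, then TGF-beta at 500 pg/mL final, and were incubated 18 hours at 37 degrees C. Viability was read by CellTiter-Glo luminescence. Media-only wells were set as complete cell-killing and DMSO as no toxicity.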
TGFb SMAD3 inh = blocks TGF-b signaling; Potency, µM (highest dose often 46.1 µM), hits mostly inhibitors; HepG2 CAGA-GFP TGF-b/SMAD3 reporter, GFP fluorescence, 18 h; TGF-beta stimulated, 500 pg/mL final; AID 588855; hit rate 1.2% among 410,000; note: nearly all actives have a fitted effect of over 65% in size
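Inhibition was scored as loss of TGF-beta-induced (500 pg/mL final, 18 hours, 37 degrees C) GFP in HEPG2 cells carrying a CAGA-GFP reporter, in DMEM with 1% FBS. Well GFP was summed per cell; Activity was normalised to unstimulated and stimulated DMSO wells, then concentration-response fitting.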
ATXN2 expr inh = inhibitors of ATXN2 expression; HEK-293 ATXN2-luciferase reporter, luminescence, 24 h; Potency, µM (titrated, usually from 57 µM), actives largely listed as inhibitors; hit rate 0.72% among 360,000; AID 1745845; note: nearly all actives have a fitted effect of over 55% in size
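ATXN2-luciferase reporter cells (luciferase flanked by upstream and downstream ATXN2 gene portions) were treated 24 h at 37 °C with compounds at up to 57 uM. SteadyGlo luminescence gave expression; GF-AFC fluorescence gave viability.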
A549 viability = kills or reduces viability of A549 cells in Nrf2 counter-screen; A549 ARE-Fluc cells, CellTiter-Fluor viability, 18-24 h; hit rate 0.16% among 390,000; Potency, µM (titrated, usually from 46 µM), actives largely listed as inhibitors
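A549 ARE-Fluc cells in 5% FBS OPTI-MEM, 5000 cells/well, rested 2 h then exposed to compounds in concentration-response for 18-24 h at 37 °C. Viability by CellTiter-Fluor fluorescence (Ex 405/Em 525) after 30 min; luciferase luminescence (BugLite, 15 min, RT) read afterwards.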
ATXN viability = reduces viability in counter-screen for ATXN expression inhibitors. Potency, µM (titrated, usually from 56.7 µM), usual class: cytotoxic. hit rate 0.49% among 400,000. S2 cells (HEK-293 line with an ATXN2-luciferase reporter) viability, CellTiter-Fluor protease fluorescence, 24 h. AID 651635; note: nearly all actives have a fitted effect of over 40% in size
Nrf2 inh = Nrf2 pathway inhibition | A549 ARE-Fluc reporter, luciferase luminescence, 18-24 h | Potency, µM (top dose mostly 46 µM), usual class: inhibitors | hit rate 2.1% among 360,000 | AID 504444; note: nearly all actives have a fitted effect of over 60% in size
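A549 ARE_Fluc cells (5000/well, 5% FBS OPTI-MEM) pre-incubated 2 h, then treated with compounds 18-24 h at 37C/5% CO2 in concentration-response. CellTiter-Fluor viability read first; BugLite luciferase luminescence after 15 min at room temperature gives Nrf2 activity.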
Large screens that a line does not name were inactive. Calls come from the whole dose curve; as a rule, active = well fitted curve in the direction sought with a large enough effect; inconclusive = small, poorly fitted or top-dose-only effect, or another doubt; inactive = no such curve, though single readings can be large; an effect the other way counts as inactive or inconclusive.

CC(C)(C)OC(=O)C[C@H]1C/C=C\C[C@H](CC(=O)NCCO)C(=O)NC[C@H](c2ccccc2)OC1=O	none
CCN(CC)CCCC(C)Nc1cc(/C=C/c2ccccc2Cl)nc2cc(Cl)ccc12 (stereo unspecified)	HepG2 viability 2.82µM, TGFb SMAD3 inh 2.82µM (no result: ATXN2 expr inh, A549 viability, ATXN viability, Nrf2 inh)
CCC(C)[C@H]1CNCCN1CCc1cc(C(F)(F)F)cc(C(F)(F)F)c1 (stereo partly specified)	TGFb SMAD3 inh inconclusive, ATXN2 expr inh inconclusive, ATXN viability inconclusive
O=C1C(=Cc2ccccc2[N+](=O)[O-])Cc2ccccc21	HepG2 viability 17.8µM, TGFb SMAD3 inh 12.6µM, ATXN viability inconclusive (no result: ATXN2 expr inh, A549 viability, Nrf2 inh)
O=c1cc(CN2CCN(c3ccccc3F)CC2)c2cc3c(cc2o1)CCCC3	HepG2 viability 18µM, TGFb SMAD3 inh inconclusive
Cn1nnnc1SCCNCc1ccc(OCc2ccc(Cl)cc2)cc1	HepG2 viability 6.3µM, TGFb SMAD3 inh inconclusive, ATXN viability inconclusive, Nrf2 inh inconclusive
CCOC(=O)N1CCN(C(=O)/C(=C/c2ccc(Br)cc2)NC(=O)c2ccc(OC)cc2)CC1	ATXN viability inconclusive
CCC(=O)N1N=C(c2ccc(C)o2)CC1c1ccc(N(C)C)cc1 (stereo unspecified)	HepG2 viability 7.08µM
COc1ccc(-c2nc(CSc3nnc(C)n4c3cc3sccc34)c(C)o2)cc1	TGFb SMAD3 inh inconclusive (no result: ATXN2 expr inh, ATXN viability)
CCC(NC(=O)C1CCCC1)c1ccccc1 (stereo unspecified)	A549 viability inconclusive
COc1cc(/C=C/c2nc(-c3ccccc3O)n[nH]2)cc(OC)c1OC	HepG2 viability 11µM, TGFb SMAD3 inh inconclusive
Cc1ccc(CSc2nc3cccnc3n2Cc2nc(-c3ccccc3F)oc2C)cc1	TGFb SMAD3 inh inconclusive, Nrf2 inh inconclusive (no result: ATXN2 expr inh, ATXN viability)
Cc1nn(-c2ccccc2)c2c1N(CCCC(=O)NCc1ccccc1)C(=O)CS2	TGFb SMAD3 inh inconclusive, ATXN viability inconclusive, Nrf2 inh inconclusive
Cc1ccc(NC(=O)CC2Nc3cccc4cccc(c34)NC2=O)cc1 (stereo unspecified)	TGFb SMAD3 inh 11.2µM, Nrf2 inh inconclusive (no result: ATXN2 expr inh, ATXN viability)
NC(=O)c1ccsc1NC(=O)COC(=O)Cc1c[nH]c2ccccc12	Nrf2 inh inconclusive
O=c1c2ccccc2nc(SCc2nnc(-c3ccccc3Br)o2)n1-c1ccccc1	Nrf2 inh 10µM
Cc1csc(NC(=O)c2ccc(Cn3nc(C)c(Br)c3C)o2)n1	TGFb SMAD3 inh inconclusive, Nrf2 inh 18µM
CN(C)CCCNC(=O)c1cc2sc3ccccc3c2s1	HepG2 viability 20µM, A549 viability inconclusive (no result: ATXN viability)
Cc1cc[n+](C2=C([O-])c3ccccc3C(=O)/C2=N\S(=O)(=O)c2cccs2)cc1C	Nrf2 inh inconclusive
CN(Cc1ccc(OC(F)F)cc1)C(=O)/C=C/c1ccc(S(=O)(=O)N2CCOCC2)cc1	Nrf2 inh 23µM
CCOC(=O)C1=C(N)n2c(s/c(=C\c3cccs3)c2=O)=C(C(=O)OCC)C1c1cccs1 (stereo unspecified)	TGFb SMAD3 inh inconclusive, A549 viability inconclusive (no result: Nrf2 inh)
COc1cccc(C(C)NC(=O)Nc2ccccc2Cl)c1 (stereo unspecified)	Nrf2 inh 10.3µM
COc1ccc(OC)c(-c2csc(-c3c(N)c(C(=O)c4ccc(Cl)cc4)n4ccccc34)n2)c1	none
CC(=O)c1cccc(-n2nnnc2SCC(=O)Nc2ccccc2N2CCCCC2)c1	TGFb SMAD3 inh inconclusive, Nrf2 inh 23µM
CCOc1ccc(C(=O)CC(NCc2cccs2)C(=O)O)cc1 (stereo unspecified)	none
O=C(Cn1c(=O)cnc2ccccc21)Nc1cccc(S(=O)(=O)N2CCCCC2)c1	ATXN viability inconclusive, Nrf2 inh inconclusive (no result: ATXN2 expr inh)
Cc1nn(-c2ccccc2)c(Cl)c1C(=O)OC(C)C(=O)Nc1ccc2c(c1)OCO2 (stereo unspecified)	none
C=CCNc1nc(NCc2ccc(N(C)C)cc2)c2sc(-c3ccccc3)cc2n1	HepG2 viability 12.6µM, TGFb SMAD3 inh inconclusive, ATXN viability inconclusive (no result: A549 viability, Nrf2 inh)
COc1ccc(C(=O)NC(=S)NNC(=O)COc2ccccc2)cc1	ATXN2 expr inh inconclusive, Nrf2 inh inconclusive
Cc1cc(C(=O)Cn2ncc(Cl)c(Cl)c2=O)c(C)n1CC(F)(F)F	TGFb SMAD3 inh inconclusive, ATXN2 expr inh inconclusive, ATXN viability inconclusive, Nrf2 inh inconclusive
Clc1cccc(-c2ccc(CNCc3ccccn3)o2)c1	none (no result: ATXN2 expr inh)
O=C(Cc1ccc2c(c1)OCO2)NN=Cc1ccc([N+](=O)[O-])o1	TGFb SMAD3 inh 10µM, ATXN2 expr inh inconclusive, ATXN viability inconclusive, Nrf2 inh inconclusive
CC(=O)c1ccc(-c2cccs2)s1	TGFb SMAD3 inh 10µM
O=C(Nc1nnc(S(=O)(=O)N2CCCc3ccccc32)s1)c1ccc(Cl)cc1	TGFb SMAD3 inh inconclusive
O=C(Cc1ccccc1[N+](=O)[O-])Nc1cccc(S(=O)(=O)NC2=NCCCCC2)c1	Nrf2 inh inconclusive
O=[N+]([O-])c1ccc(-c2ccc(C=Nc3cccc4ccccc34)o2)cc1	none
COc1ccc(/C=C/C(O)=C2/C(=O)N(C)C3(C)CC2c2ccccc2O3)cc1 (stereo unspecified)	ATXN2 expr inh inconclusive, A549 viability inconclusive, Nrf2 inh 29.1µM
O=c1[nH]c(=O)n(Cc2ccccc2)c2nc(-c3ccc(Oc4ccc(F)cc4)c([N+](=O)[O-])c3)n(CCO)c12	TGFb SMAD3 inh 13µM, ATXN2 expr inh inconclusive, ATXN viability inconclusive, Nrf2 inh inconclusive
COc1ccccc1Oc1nc2c(c(=O)n(C)c(=O)n2C)n1Cc1cccc(Br)c1	TGFb SMAD3 inh inconclusive, Nrf2 inh 16µM
Oc1c(Cl)cc(Cl)c2c1NCCC2	TGFb SMAD3 inh 14µM, ATXN2 expr inh inconclusive, ATXN viability inconclusive
CCOC(=O)c1cccc(NC(=O)CN2C(=O)CC(C)(C)Sc3ccccc32)c1	ATXN viability 28µM, Nrf2 inh inconclusive
O=C(Nc1ccc(Cl)cc1)N1CCCN(Cc2ccc(F)cc2)C1	HepG2 viability 11.2µM, TGFb SMAD3 inh inconclusive, ATXN2 expr inh inconclusive, ATXN viability inconclusive (no result: Nrf2 inh)
CCC(=O)OCC(=O)N=c1sccn1Cc1ccccc1Cl	none
Cc1cccc(-c2nnc(C3CCN(S(=O)(=O)c4cccc(Cl)c4)CC3)o2)c1	TGFb SMAD3 inh inconclusive, ATXN2 expr inh 1.58µM, ATXN viability 1.41µM
